Cell viability data for 10 compounds are collected here from the supplement of paper PMC10981050.

Common to all, as to experiment: cell viability relative to vehicle control; higher = less cytotoxic
Common to all, as to details: 10 µM

The subject of one test is K562. In outline: (§1)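 Four leukaemia lines, as CRISPR-edited mutant clones and isogenic wild-type clones, were tested against Selleck bioactive, kinase and epigenetic probe libraries after removal of identity-inconsistent compounds. Cells were exposed to a single 10 µM dose for 48 h, and CellTiter-Glo luminescence was then read. Viability was calculated relative to the on-plate vehicle control.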

Another test relates to MARIMO. The gist of the method: as §1
The next test relates to MOLM14. The gist of the method: as §1
A further test has as its system OCI-AML2. The gist of the method: as §1

Several values for one entry are separate records, joined by “and”; a condition that tells them apart may be missing. Equal entries are not always repeated. Structures can show the parent of a compound that is named as a salt.

On to `O=c1[nH]ccc2c(S(=O)(=O)N3CCCNCC3)cccc12` [Hydroxyfasudil (HA-1100)HCl], for which the cell viability (usually a read-out of living cells in per cent, often relative to untreated cells) in the test with K562 (SRSF2 genotype: SRSF2 P95H/wt) is 95.5% and 99.7%; in the test with K562 (SRSF2 genotype: SRSF2 wt/wt) it was 96.5%; in the test with MARIMO (SRSF2 genotype: SRSF2 P95H/wt) it was 96.5%; in the test with MARIMO (SRSF2 genotype: SRSF2 wt/wt), 92.7%; in the test with MOLM14 (SRSF2 genotype: SRSF2 P95H/wt), 95.6%; in the test on MOLM14 (SRSF2 genotype: SRSF2 wt/wt), 101%. Also, the cell viability in the test with OCI-AML2 (SRSF2 genotype: P95H/wt) amounted to 95.7%; in the test on OCI-AML2 (SRSF2 genotype: wt/wt) it was 90.5%.
Take `CC[C@H]1OC(=O)C[C@@H](O)[C@H](C)[C@@H](O[C@@H]2O[C@H](C)[C@@H](O[C@H]3C[C@@](C)(O)[C@@H](O)[C@H](C)O3)[C@H](N(C)C)[C@H]2O)[C@@H](CC=O)C[C@@H](C)C(=O)/C=C/C(C)=C/[C@@H]1CO[C@@H]1O[C@H](C)[C@@H](O)[C@@H](OC)[C@H]1OC` [Tylosin]: the cell viability in the test on K562 (SRSF2 genotype: SRSF2 P95H/wt) was 99.6% and 98.3%; in the test with K562 (SRSF2 genotype: SRSF2 wt/wt), 102%; in the test with MARIMO (SRSF2 genotype: SRSF2 P95H/wt), 106%; in the test on MARIMO (SRSF2 genotype: SRSF2 wt/wt), 109%; with MOLM14 (SRSF2 genotype: SRSF2 P95H/wt), 101%; in the test with MOLM14 (SRSF2 genotype: SRSF2 wt/wt) it was 105%. Also, the results for the cell viability in the test on OCI-AML2 (SRSF2 genotype: P95H/wt) and in the test with OCI-AML2 (SRSF2 genotype: wt/wt) were 105% and 112%, respectively.
`COc1ccc(CCNCC(O)COc2cccc(C)c2)cc1OC` (stereo not given) [Bevantolol hydrochloride]: the cell viability with K562 (SRSF2 genotype: SRSF2 P95H/wt) is 92.7% and 89.9%; with K562 (SRSF2 genotype: SRSF2 wt/wt), 88.2%; in the test on MARIMO (SRSF2 genotype: SRSF2 P95H/wt), 82.8%; in the test with MARIMO (SRSF2 genotype: SRSF2 wt/wt), 93.4%; in the test on MOLM14 (SRSF2 genotype: SRSF2 P95H/wt), 90.6%; with MOLM14 (SRSF2 genotype: SRSF2 wt/wt), 91.2%. Further, the cell viability came out at 81.8% with OCI-AML2 (SRSF2 genotype: P95H/wt) and 84.8% in the test on OCI-AML2 (SRSF2 genotype: wt/wt).
For the compound `O=C(NC(Cc1cc(=O)[nH]c2ccccc12)C(=O)O)c1ccc(Cl)cc1` (stereo not given) [Rebamipide], the cell viability was 99.4% and 101% in the test with K562 (SRSF2 genotype: SRSF2 P95H/wt); 96.4% in the test with K562 (SRSF2 genotype: SRSF2 wt/wt); 96.9% in the test with MARIMO (SRSF2 genotype: SRSF2 P95H/wt); 100% with MARIMO (SRSF2 genotype: SRSF2 wt/wt); 104% with MOLM14 (SRSF2 genotype: SRSF2 P95H/wt); 101% in the test on MOLM14 (SRSF2 genotype: SRSF2 wt/wt). Besides, the values for the cell viability in the test with OCI-AML2 (SRSF2 genotype: P95H/wt) and in the test with OCI-AML2 (SRSF2 genotype: wt/wt) were 94.8% and 102%, respectively.
Turning to `N[C@H]1CC[C@H](N[C@@H]2C[C@H]2c2ccccc2)CC1`, the cell viability was 96% and 97.8% in the test on K562 (SRSF2 genotype: SRSF2 P95H/wt); 93.3% in the test on K562 (SRSF2 genotype: SRSF2 wt/wt); 89.7% in the test with MARIMO (SRSF2 genotype: SRSF2 P95H/wt); 88.5% in the test with MARIMO (SRSF2 genotype: SRSF2 wt/wt); 87.5% in the test with MOLM14 (SRSF2 genotype: SRSF2 P95H/wt); 86.2% in the test on MOLM14 (SRSF2 genotype: SRSF2 wt/wt). For the same compound, the cell viability amounted to 71.3% with OCI-AML2 (SRSF2 genotype: P95H/wt) and 84.6% with OCI-AML2 (SRSF2 genotype: wt/wt).
Consider `C=CC[C@@H]1/C=C(\C)C[C@H](C)C[C@H](OC)[C@H]2O[C@@](O)(C(=O)C(=O)N3CCCC[C@H]3C(=O)O[C@H](/C(C)=C/[C@@H]3CC[C@@H](O)[C@H](OC)C3)[C@H](C)[C@@H](O)CC1=O)[C@H](C)C[C@@H]2OC` [Tacrolimus (FK506)], for which the cell viability in the test with K562 (SRSF2 genotype: SRSF2 P95H/wt) is 90.3% and 93.4%; with K562 (SRSF2 genotype: SRSF2 wt/wt) it was 84.9%; in the test with MARIMO (SRSF2 genotype: SRSF2 P95H/wt), 94.3%; with MARIMO (SRSF2 genotype: SRSF2 wt/wt), 97.2%; in the test with MOLM14 (SRSF2 genotype: SRSF2 P95H/wt) it was 92.2%; in the test with MOLM14 (SRSF2 genotype: SRSF2 wt/wt), 96.3%. Also, the cell viability was 91.4% in the test on OCI-AML2 (SRSF2 genotype: P95H/wt) and 98.2% in the test with OCI-AML2 (SRSF2 genotype: wt/wt).
As to `O=C(NCc1ccc(Oc2ccccc2)cc1)c1nc(-c2cc(Br)c(O)c(Br)c2)no1`, the cell viability in the test with K562 (SRSF2 genotype: SRSF2 P95H/wt) was 77.6% and 72%; in the test on K562 (SRSF2 genotype: SRSF2 wt/wt), 66.7%; in the test with MARIMO (SRSF2 genotype: SRSF2 P95H/wt), 80.5%; with MARIMO (SRSF2 genotype: SRSF2 wt/wt), 91.8%; in the test with MOLM14 (SRSF2 genotype: SRSF2 P95H/wt), 59.8%; with MOLM14 (SRSF2 genotype: SRSF2 wt/wt), 84.5%. The results for the cell viability in the test on OCI-AML2 (SRSF2 genotype: P95H/wt) and with OCI-AML2 (SRSF2 genotype: wt/wt) were 88.4% and 81.9%, respectively.
`CO[C@H]1[C@H](O)[C@@H](O)[C@@H](O)[C@H](O)[C@@H]1O` [D-Pinitol]: the cell viability in the test on K562 (SRSF2 genotype: SRSF2 P95H/wt) was 114% and 107%; with K562 (SRSF2 genotype: SRSF2 wt/wt), 112%; in the test on MARIMO (SRSF2 genotype: SRSF2 P95H/wt), 108%; in the test with MARIMO (SRSF2 genotype: SRSF2 wt/wt), 110%; with MOLM14 (SRSF2 genotype: SRSF2 P95H/wt), 105%; with MOLM14 (SRSF2 genotype: SRSF2 wt/wt) it was 102%. Besides, the cell viability in the test on OCI-AML2 (SRSF2 genotype: P95H/wt) stood at 112%; with OCI-AML2 (SRSF2 genotype: wt/wt), 113%.
Consider `CC(=O)Nc1nc(C)c(-c2ccc(Cl)c(S(=O)(=O)NCCO)c2)s1`, for which the cell viability in the test on K562 (SRSF2 genotype: SRSF2 P95H/wt) was 74.9% and 77.5%; in the test with K562 (SRSF2 genotype: SRSF2 wt/wt), 81.1%; with MARIMO (SRSF2 genotype: SRSF2 P95H/wt) it was 38.1%; with MARIMO (SRSF2 genotype: SRSF2 wt/wt), 38.7%; in the test with MOLM14 (SRSF2 genotype: SRSF2 P95H/wt), 32.8%; in the test with MOLM14 (SRSF2 genotype: SRSF2 wt/wt), 37.1%. In addition, the cell viability in the test with OCI-AML2 (SRSF2 genotype: P95H/wt) came to 12.2%; with OCI-AML2 (SRSF2 genotype: wt/wt), 24.4%.
As for `CCN(CC)CC(=O)Nc1c(C)cccc1C` [Lidocaine hydrochloride], the cell viability in the test on K562 (SRSF2 genotype: SRSF2 P95H/wt) was 102% and 103%; in the test on K562 (SRSF2 genotype: SRSF2 wt/wt), 106%; in the test on MARIMO (SRSF2 genotype: SRSF2 P95H/wt) it was 101%; in the test on MARIMO (SRSF2 genotype: SRSF2 wt/wt), 107%; in the test with MOLM14 (SRSF2 genotype: SRSF2 P95H/wt) it was 99.3%; in the test on MOLM14 (SRSF2 genotype: SRSF2 wt/wt), 102%. Moreover, the cell viability in the test on OCI-AML2 (SRSF2 genotype: P95H/wt) was determined as 100%; with OCI-AML2 (SRSF2 genotype: wt/wt) it was 97.1%.
